In PubChem BioAssay (NCATS):
Records with an inconclusive call do not appear. The source made the active and inactive calls. Calls come from the whole dose curve; as a rule, active = well fitted inhibition curve with a large enough effect; inconclusive = small, poorly fitted or top-dose-only effect; inactive = flat fitted curve, though single readings scatter.

What follows are molecules tested on PC15 (assay: qHTS profiling for inhibitors of Plasmodium falciparum proliferation (AID 504749; note: nearly all actives have a fitted effect of over 60% in size;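 for activity, negative = inhibition: 0% = DMSO vehicle and full inhibition = artemisinin control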)). Conditions: P. falciparum in erythrocytes, SYBR Green DNA, 72 h; series mostly up to 28.7 µM; activity, negative = inhibition: at the top concentration.
Outline: (§1)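 P. falciparum-infected erythrocytes (0.3% parasitemia, 2.5% hematocrit final) were exposed to compounds for 72 h at 37 C in 5% CO2, then lysed with SYBR Green buffer overnight at room temperature; parasite DNA fluorescence was normalized to artemisinin and DMSO controls.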
Potency is the fitted concentration of half-maximal effect.

SMILES | activity, negative = inhibition | Potency
CCCCC(CC)COS(=O)(=O)O (stereo not given) | 10.3% (inactive) | 
CC1(O)CCC(C(C)(C)O)CC1 (stereo not given) | 3.01% (inactive) | 
CCCCCCOC(=O)c1cccnc1 | 1.72% (inactive) | 
FC(F)(F)COCC(F)(F)F | 1.03% (inactive) | 
CCCCCCCCCCCC(=O)N(CCO)CCO | 10.5% (inactive) | 
O=P(O)(O)OC[C@H]1O[C@](O)(COP(=O)(O)O)[C@@H](O)[C@@H]1O | 9.1% (inactive) | 
COc1cc(S(C)=O)ccc1-c1nc2ncccc2[nH]1 (stereo not given) | 10.4% (inactive) | 
O=c1[nH]c(=O)n([C@H]2C[C@H](O)[C@@H](CO)O2)cc1/C=C/Br | 4.22% (inactive) | 
CC(=O)[C@H]1CC[C@H]2[C@@H]3C=CC4=CC(=O)CC[C@@]4(C)[C@H]3CC[C@]12C | -6.84% [at 12.8 µM] (inactive) | 
NC(N)=O | 6.16% (inactive) | 
CCC(C(=O)NC(N)=O)c1ccccc1 (stereo not given) | 15.6% (inactive) | 
CC(CCc1ccc(O)cc1)NCC(O)c1ccc(O)cc1 (stereo not given) | 11% (inactive) | 
Nc1nccs1 | 8.61% (inactive) | 
NC(=S)NS(=O)(=O)c1ccc(N)cc1 | 5.96% (inactive) | 
O=C(OCc1ccccc1)c1ccc(O)cc1 | 12.6% (inactive) | 
CC1C(=O)CC2C3(C)CCC2(C(C)C(=O)O)C(=O)C13 (stereo not given) | 3.98% (inactive) | 
O=C(NNCS(=O)(=O)O)c1ccncc1 | 6.27% (inactive) | 
CC(=O)Nc1ccc(OC(C)=O)cc1 | -2.3% (inactive) | 
CC/C(=C(/CC)c1ccc(OP(=O)(O)O)cc1)c1ccc(OP(=O)(O)O)cc1 | 6.86% (inactive) | 
OC[C@H]1O[C@@](CO)(O[C@H]2O[C@H](CO)[C@@H](O)[C@H](O)[C@H]2O)[C@@H](O)[C@@H]1O | 11.9% (inactive) | 

SMILES | activity, negative = inhibition | Potency
[O-][N+](=Nc1ccccc1)c1ccccc1 | 7.2% (inactive) | 
NC(=O)[C@H]1O[C@@H](O)[C@H](O)[C@@H](O)[C@@H]1O | 3.64% (inactive) | 
CC(C)CCC[C@@H](C)[C@H]1CC[C@H]2[C@@H]3CC[C@@H]4C[C@H](O)CC[C@]4(C)[C@H]3CC[C@]12C | -13.4% (inactive) | 
ClC(Cl)Cl | 13.4% (inactive) | 
FC(F)(F)C(F)(F)C(F)(F)C(F)(F)C(F)(F)F | 5.25% (inactive) | 
CC(CC=O)CCCC(C)(C)O (stereo not given) | 12.9% (inactive) | 
CC(C)[C@H](N)C(=O)OCC(CO)OCn1cnc2c(=O)[nH]c(N)nc21 (stereo not given in full) | 7.58% (inactive) | 
CC(C)CCC[C@@H](C)[C@H]1CC[C@H]2[C@@H]3CC=C4C[C@@H](O)CC[C@]4(C)[C@H]3CC[C@]12C | 1.24% (inactive) | 
CC(C)c1ncc([N+](=O)[O-])n1C | 7.08% (inactive) | 
CCCc1ccc(C(=O)O)cc1 | 10.4% (inactive) | 
C=CC(=O)O | 8.07% (inactive) | 
COC(=O)CC[C@H](N)C(=O)O | 4.57% (inactive) | 
CN1C(=O)C[C@@H](C(=O)N[C@@H](Cc2cnc[nH]2)C(=O)N2CCC[C@H]2C(N)=O)NC1=O | 5.57% (inactive) | 
Cc1ncc(C[n+]2csc(CCOP(=O)(O)O)c2C)c(N)n1 | 7.75% (inactive) | 
O=C(O)COc1ccccc1/C=N/NC(=O)c1ccncc1 | 9.33% (inactive) | 
O=C(/C=C/c1cccc(F)c1)NC1CC1 | 3.23% (inactive) | 
CC(C)(Oc1ccc(C2CCCc3ccccc32)cc1)C(=O)O (stereo not given) | 3.8% (inactive) | 
O=C(O)[C@H]1C(=CCO)O[C@H]2CC(=O)N12 | 8.62% (inactive) | 
CN=C1C=CC(=C(c2ccc(N(C)C)cc2)c2ccc(N(C)C)cc2)C=C1 |  | 1 µM (active)
CO | 10.4% (inactive) | 

Each molecule was assayed on PC26 in the same assay as above. Conditions: P. falciparum in erythrocytes, SYBR Green DNA, 72 h; series mostly up to 28.7 µM; activity, negative = inhibition: at the top concentration.
Outline: as §1

SMILES | activity, negative = inhibition | Potency
CCCCC(CC)COS(=O)(=O)O (stereo not given) | 11.2% (inactive) | 
CC1(O)CCC(C(C)(C)O)CC1 (stereo not given) | 4.01% (inactive) | 
CCCCCCOC(=O)c1cccnc1 | 3.31% (inactive) | 
FC(F)(F)COCC(F)(F)F | 6.54% (inactive) | 
CCCCCCCCCCCC(=O)N(CCO)CCO | 4.74% (inactive) | 
O=P(O)(O)OC[C@H]1O[C@](O)(COP(=O)(O)O)[C@@H](O)[C@@H]1O | -1.97% (inactive) | 
COc1cc(S(C)=O)ccc1-c1nc2ncccc2[nH]1 (stereo not given) | 2.68% (inactive) | 
O=c1[nH]c(=O)n([C@H]2C[C@H](O)[C@@H](CO)O2)cc1/C=C/Br | -2.36% (inactive) | 
CC(=O)[C@H]1CC[C@H]2[C@@H]3C=CC4=CC(=O)CC[C@@]4(C)[C@H]3CC[C@]12C | -6.34% [at 12.8 µM] (inactive) | 
NC(N)=O | 7.31% (inactive) | 
CCC(C(=O)NC(N)=O)c1ccccc1 (stereo not given) | 3.37% (inactive) | 
CC(CCc1ccc(O)cc1)NCC(O)c1ccc(O)cc1 (stereo not given) | -8.46% (inactive) | 
Nc1nccs1 | 4.06% (inactive) | 
NC(=S)NS(=O)(=O)c1ccc(N)cc1 | 12% (inactive) | 
O=C(OCc1ccccc1)c1ccc(O)cc1 | -0.711% (inactive) | 
CC1C(=O)CC2C3(C)CCC2(C(C)C(=O)O)C(=O)C13 (stereo not given) | 0.831% (inactive) | 
O=C(NNCS(=O)(=O)O)c1ccncc1 | -1.28% (inactive) | 
CC(=O)Nc1ccc(OC(C)=O)cc1 | 5.77% (inactive) | 
CC/C(=C(/CC)c1ccc(OP(=O)(O)O)cc1)c1ccc(OP(=O)(O)O)cc1 | 14.1% (inactive) | 
OC[C@H]1O[C@@](CO)(O[C@H]2O[C@H](CO)[C@@H](O)[C@H](O)[C@H]2O)[C@@H](O)[C@@H]1O | -2.51% (inactive) | 

SMILES | activity, negative = inhibition | Potency
[O-][N+](=Nc1ccccc1)c1ccccc1 | -5.34% (inactive) | 
NC(=O)[C@H]1O[C@@H](O)[C@H](O)[C@@H](O)[C@@H]1O | 9.74% (inactive) | 
CC(C)CCC[C@@H](C)[C@H]1CC[C@H]2[C@@H]3CC[C@@H]4C[C@H](O)CC[C@]4(C)[C@H]3CC[C@]12C | 1.26% (inactive) | 
ClC(Cl)Cl | 0.193% (inactive) | 
FC(F)(F)C(F)(F)C(F)(F)C(F)(F)C(F)(F)F | -0.715% (inactive) | 
CC(CC=O)CCCC(C)(C)O (stereo not given) | 4.54% (inactive) | 
CC(C)[C@H](N)C(=O)OCC(CO)OCn1cnc2c(=O)[nH]c(N)nc21 (stereo not given in full) | 2.09% (inactive) | 
CC(C)CCC[C@@H](C)[C@H]1CC[C@H]2[C@@H]3CC=C4C[C@@H](O)CC[C@]4(C)[C@H]3CC[C@]12C | -0.408% (inactive) | 
CC(C)c1ncc([N+](=O)[O-])n1C | 3.46% (inactive) | 
CCCc1ccc(C(=O)O)cc1 | -11.5% (inactive) | 
C=CC(=O)O | -6.53% (inactive) | 
COC(=O)CC[C@H](N)C(=O)O | 6.82% (inactive) | 
CN1C(=O)C[C@@H](C(=O)N[C@@H](Cc2cnc[nH]2)C(=O)N2CCC[C@H]2C(N)=O)NC1=O | 4.89% (inactive) | 
Cc1ncc(C[n+]2csc(CCOP(=O)(O)O)c2C)c(N)n1 | 3.8% (inactive) | 
O=C(O)COc1ccccc1/C=N/NC(=O)c1ccncc1 | 5.47% (inactive) | 
O=C(/C=C/c1cccc(F)c1)NC1CC1 | -4.6% (inactive) | 
CC(C)(Oc1ccc(C2CCCc3ccccc32)cc1)C(=O)O (stereo not given) | 9.27% (inactive) | 
O=C(O)[C@H]1C(=CCO)O[C@H]2CC(=O)N12 | 2.28% (inactive) | 
CN=C1C=CC(=C(c2ccc(N(C)C)cc2)c2ccc(N(C)C)cc2)C=C1 |  | 1.69 µM (active)
CO | 1.86% (inactive) | 
